The text below walks through data of PubChem BioAssay.

Activity calls are given as the source filed them. Unless noted, the rule behind the calls is not given here.

The nature of test [1]: resazurin metabolic signal in HepG2 cells – cell-based, resazurin fluorescence, 24 h, PK04 Diversity Set, profiling panel (AID 1172). Note: test concentration not given here. The conditions noted are these: HepG2 viability, higher = more signal.
A short description of test [2]: budding yeast growth changes without added modifier – OD600, strain BY4716, 24 h, basal condition, primary screen (AID 1173). Particulars: S. cerevisiae BY4716 growth, OD600, 24 h; higher = more signal, called active from +8 up or from −8 down.
A short description of test [3]: viability profiling in MM1S myeloma cells – cell-based, resazurin fluorescence, basal, 24 h, PK04 Diversity Set, profiling panel (AID 1174).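 Note: MM1S multiple myeloma cell line; test concentration not given here.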 Particulars: higher = more signal, called active from +8 up or from −8 down.
Test [4] addresses Dihydroorotate dehydrogenase (quinone), mitochondrial (Plasmodium falciparum (isolate 3D7)) (UniProt Q08210). Description: inhibition of P. falciparum DHODH – biochemical, C-terminal His tag, absorbance 600 nm, primary screen (AID 1175).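 Note: recombinant parasite enzyme with a five histidine tag at its C terminus; test concentration not given here.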 Particulars: PfDHODH enzyme, DCIP absorbance 600 nm; higher = more signal, called active from +8 up or from −8 down.
Test [5] in a line: inhibition of PAO1 biofilm formation – strain PAO1, LB-PBS medium, absorbance 600 nm, primary screen (AID 1176). Note: test concentration not given here. Particulars: P. aeruginosa PAO1 growth/biofilm, A600, 12 h; higher = more signal.
Test [6] in a line: growth modulation of vineyard yeast isolate – strain RM11-1a, OD600, basal, 24 h, primary screen (AID 1177).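 Note: cultures grown under basal conditions with no added stressor; test concentration not given here.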 The conditions noted are these: S. cerevisiae RM11-1a growth, OD600, 24 h; higher = more signal, called active from +8 up or from −8 down.
A short description of test [7]: growth of efflux-deficient E. coli DRC39 – strain DRC39, OD650, 24 h, E. coli filamentation inducers, primary screen (AID 1178).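 Note: growth measured as culture turbidity by optical density at 650 nm; test concentration not given here.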 The conditions noted are these: E. coli DRC39 acrAB, higher = more signal, called active from +8 up or from −8 down.
A short description of test [8]: growth of efflux-deficient E. coli DRC39 – strain DRC39, OD650, 48 h, E. coli filamentation inducers, primary screen (AID 1179).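 Note: screen aims at cell division blockers that make cells filament.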 Particulars: E. coli DRC39 delta-acrAB growth, higher = more signal, called active from +8 up or from −8 down.
Test [9] in a line: viability profiling in RPMI8226 myeloma cells – cell-based, resazurin fluorescence, basal, 24 h, PK04 Diversity Set, profiling panel (AID 1180).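 Note: RPMI8826 multiple myeloma cell line at 5000 cells per well; test concentration not given here.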 The conditions noted are these: higher = more signal.
For test [10], the target named is E3 ubiquitin-protein ligase XIAP (Homo sapiens) (UniProt P98170). Description: small molecules binding XIAP protein – biophysical, small-molecule microarray, fluorescence 635 nm, primary screen (AID 1181).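 Note: score merges 667 nm emission and signal to noise over triplicate slides.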 Particulars: higher = more signal.
Chain of E3 ubiquitin-protein ligase XIAP (Homo sapiens) (P98170 whole entry, looked up): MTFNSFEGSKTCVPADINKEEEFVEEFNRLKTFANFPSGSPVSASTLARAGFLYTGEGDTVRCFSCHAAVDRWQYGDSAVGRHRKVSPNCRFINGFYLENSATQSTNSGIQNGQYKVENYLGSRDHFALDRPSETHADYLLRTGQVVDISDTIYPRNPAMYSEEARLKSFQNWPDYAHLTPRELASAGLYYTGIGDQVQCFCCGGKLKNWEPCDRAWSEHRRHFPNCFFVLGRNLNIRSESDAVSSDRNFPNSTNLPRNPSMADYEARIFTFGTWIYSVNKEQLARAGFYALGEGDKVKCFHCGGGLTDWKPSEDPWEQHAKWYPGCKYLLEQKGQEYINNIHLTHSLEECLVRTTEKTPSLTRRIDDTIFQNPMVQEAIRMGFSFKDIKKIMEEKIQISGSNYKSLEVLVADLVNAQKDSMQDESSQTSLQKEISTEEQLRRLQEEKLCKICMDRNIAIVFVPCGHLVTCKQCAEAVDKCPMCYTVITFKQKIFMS

Chain of Dihydroorotate dehydrogenase (quinone), mitochondrial (Plasmodium falciparum (isolate 3D7)) (Q08210 whole entry, looked up): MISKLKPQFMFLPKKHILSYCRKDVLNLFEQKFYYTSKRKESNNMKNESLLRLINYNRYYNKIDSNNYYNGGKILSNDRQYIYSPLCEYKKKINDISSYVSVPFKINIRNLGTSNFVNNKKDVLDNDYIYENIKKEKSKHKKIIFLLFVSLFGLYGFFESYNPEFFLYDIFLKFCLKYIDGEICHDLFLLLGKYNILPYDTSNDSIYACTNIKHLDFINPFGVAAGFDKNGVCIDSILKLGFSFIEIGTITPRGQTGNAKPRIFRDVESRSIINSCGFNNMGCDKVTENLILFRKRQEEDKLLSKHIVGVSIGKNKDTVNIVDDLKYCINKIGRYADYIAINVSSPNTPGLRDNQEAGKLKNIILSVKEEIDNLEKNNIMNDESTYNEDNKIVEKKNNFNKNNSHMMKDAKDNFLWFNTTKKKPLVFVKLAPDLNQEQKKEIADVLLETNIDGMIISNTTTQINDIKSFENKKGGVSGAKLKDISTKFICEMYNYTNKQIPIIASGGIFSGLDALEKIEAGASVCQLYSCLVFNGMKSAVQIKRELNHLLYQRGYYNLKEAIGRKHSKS

Regarding `C=C[C@H](COC(C)=O)NS(=O)(=O)c1ccc(Br)cc1`, the z-score in test [1] was 0.266; in test [2], -1.05 (inactive); in test [3], -0.05 (inactive); in test [5], -0.18 (inactive); in [6], 0.579 (inactive); in test [7], 0.165 (inactive). Further, the z-score in test [8] is -0.0304 (inactive); in [9], -0.675. Also, the composite z-score in [4] is -1.08 (inactive); in [10], -0.0627.
In the case of `CCCNC(=O)[C@@]1(c2ccc([N+](=O)[O-])cc2)CC(=O)N(C2CCCCC2)[C@@H]1c1ccc(CO)cc1I`, the z-score is -0.455 in test [1]; 0.641 (inactive) in test [2]; -0.606 (inactive) in [3]; 0.429 (inactive) in test [5]; -0.327 (inactive) in test [6]; 0.549 (inactive) in [7]. For the same molecule, the z-score in [8] is -0.303 (inactive); in [9], -1.18. The figures for the composite z-score in test [4] and in test [10] were 0.478 (inactive) and 0.134, respectively.
Regarding `COc1ccc([Si](C)(C)[C@@H]2[C@@H](CC(=O)N3CCC[C@H]3CO)O[C@]3(C(=O)N(Cc4ccc(N5C(=O)c6cccc7cccc5c67)cc4)c4ccccc43)[C@H]2C)cc1`, the z-score in [1] is -2.57; in [2], 0.165 (inactive); in test [3] it was -2.82 (inactive); in test [5], -0.012 (inactive); in [6], 1.36 (inactive); in test [7], 0.3 (inactive). Also, the z-score was -0.138 (inactive) in test [8] and -4.75 in test [9]. Further, the composite z-score was -0.0108 (inactive) in test [4] and -0.0386 in [10].
For the molecule `CC(C)(C)OC(=O)CC[C@]1(C(=O)NCCN2CCOCC2)N=C(c2ccc(OCCCO)cc2)O[C@H]1c1ccccc1N=[N+]=[N-]`, the z-score in test [1] is -0.0231; in [2], -0.893 (inactive); in test [3], -1.28 (inactive); in test [5], 0.494 (inactive); in test [6], -0.279 (inactive); in [7], 0.23 (inactive). In addition, the z-score in test [8] was -0.635 (inactive); in test [9], -0.565. Also, the composite z-score in [4] was 0.255 (inactive); in test [10], -0.16.
Take `CC(C)OC(=O)CC(=O)CC(O)c1cccc(C#N)c1` (stereo not given): the z-score was 0.532 in test [1]; -0.167 (inactive) in test [2]; 0.343 (inactive) in test [3]; 0.533 (inactive) in test [5]; -0.828 (inactive) in test [6]; 0.283 (inactive) in test [7]. In addition, the z-score in test [8] was 1.93 (inactive); in test [9], -0.0069. Moreover, the figures for the composite z-score in [4] and in test [10] were -1.29 (inactive) and -0.267, respectively.
In the case of `C=CCOC(=O)[C@@H]1[C@H]2C(=O)O[C@H](c3ccccc3)[C@H](c3ccccc3)N2[C@H](c2ccc(OCCOC(=O)[C@H]3C[C@H]4C(=O)N[C@@H](CCCCN(C)C)C(=O)N4[C@H]3c3cccc(OCCO)c3)cc2)[C@@]12C(=O)Nc1ccc(I)cc12`, the z-score in test [1] was -0.999; in test [2], 2.24 (inactive); in test [3], -0.302 (inactive); in [5], 2.57 (inactive); in [6], 1.17 (inactive); in test [7], -0.0783 (inactive). Moreover, the z-score in test [8] was -0.0986 (inactive); in test [9], -0.209. Also, the composite z-score in test [4] is 0.26 (inactive); in [10] it was -0.202.
For the molecule `C=CCN1Cc2ccccc2C[C@@]2(N=C(c3ccc(OCCCO)cc3)O[C@H]2c2ccccc2)C1=O`, the z-score is 0.211 in test [1]; -5.82 (inactive) in test [2]; -3.09 (inactive) in test [3]; 0.535 (inactive) in test [5]; 0.0893 (inactive) in test [6]; -0.137 (inactive) in test [7]. Further, the z-score is 0.468 (inactive) in test [8] and -4.81 in test [9]. Besides, the composite z-score in test [4] was -0.13 (inactive); in test [10], -0.031.
Turning to `CCOC(=O)C[C@H]1[C@H](OC(=O)c2ccccc2-c2ccccc2)[C@@H](NC(=O)c2ccc3ccccc3n2)c2cc(OCCCO)ccc2N1C(=O)c1ccc2ccccc2n1`, the z-score in test [1] is 0.922; in [2] it was -1.08 (inactive); in test [3], 0.833 (inactive); in test [5], 0.719 (inactive); in test [6], -0.344 (inactive); in test [7] it was 1.33 (inactive). Besides, the z-score is 1.21 (inactive) in test [8] and -0.19 in test [9]. The results for the composite z-score in test [4] and in [10] were -0.431 (inactive) and -0.162, respectively.
As for `O=C1NC(=O)C2C1C=CC(C(O)c1ccc3c(c1)OCO3)N2Nc1ccccn1` (stereo not given), the z-score in test [1] is -0.861; in test [2], -0.117 (inactive); in test [3], -0.854 (inactive); in test [5], 1.89 (inactive); in [6], -0.86 (inactive); in [7] it was 0.812 (inactive). For the same molecule, the z-score in test [8] was 1.3 (inactive); in test [9], -0.431. Also, the composite z-score is 0.315 (inactive) in test [4] and 0.0185 in test [10].
Turning to `O=C1c2ccccc2[C@](Cc2ccccc2I)(C(=O)NCCN2CCOCC2)[C@H](c2ccc(CO)cc2)N1Cc1ccccc1`, the z-score in test [1] is -0.462; in [2], -0.915 (inactive); in test [3], 0.068 (inactive); in test [5], 0.186 (inactive); in [6] it was 0.233 (inactive); in test [7] it was -0.256 (inactive). In addition, the values for the z-score in test [8] and in test [9] were -0.0438 (inactive) and -0.713, respectively. Also, the composite z-score in test [4] is 0.215 (inactive); in test [10], 0.0904.
Regarding `NC(=O)NCC#Cc1ccc2c(c1)[C@]1(C(=O)N2)[C@H](C(=O)O)[C@H]2C(=O)O[C@H](c3ccccc3)[C@H](c3ccccc3)N2[C@@H]1c1ccccc1OCCO`, the z-score in test [1] was 1.03; in [2], -1.81 (inactive); in test [3], 0.837 (inactive); in [5], 2.75 (inactive); in [6], -0.888 (inactive); in [7], 0.525 (inactive). Further, the values for the z-score in test [8] and in test [9] were 1.16 (inactive) and 1, respectively. The composite z-score is -0.988 (inactive) in test [4] and -0.0599 in test [10].
Turning to `COc1ccc([Si](C)(C)[C@@H]2[C@@H](CCn3cc([C@H](O)c4ccccc4)nn3)O[C@]3(C(=O)N(Cc4ccc(N5CCOC5=O)cc4)c4ccccc43)[C@H]2C)cc1`, the z-score in test [1] is 0.977; in [2], 0.146 (inactive); in test [3] it was -0.806 (inactive); in test [5], 0.483 (inactive); in [6] it was 1.54 (inactive); in [7] it was 0.323 (inactive). In addition, the results for the z-score in [8] and in test [9] were -0.0694 (inactive) and -0.12, respectively. Besides, the composite z-score in test [4] is 0.181 (inactive); in [10], 0.049.
